# PLK1 PBD inh: PLK1 (human) polo-box domain binding inhibition | Plk1 PBD binding of FITC phosphopeptide, fluorescence polarization | Potency, µM, inactives show max response, negative = inhibition, most hits filed as inhibitors | 360,000 tested, 2.8% active; note: series mostly up to about 57 µM; % is set by controls: 0 for no effect and ±100 for the full control effect; nearly all actives have a fitted effect of over 65% in size
# Target sequence (P53350 whole entry, looked up, the tested form may be a part): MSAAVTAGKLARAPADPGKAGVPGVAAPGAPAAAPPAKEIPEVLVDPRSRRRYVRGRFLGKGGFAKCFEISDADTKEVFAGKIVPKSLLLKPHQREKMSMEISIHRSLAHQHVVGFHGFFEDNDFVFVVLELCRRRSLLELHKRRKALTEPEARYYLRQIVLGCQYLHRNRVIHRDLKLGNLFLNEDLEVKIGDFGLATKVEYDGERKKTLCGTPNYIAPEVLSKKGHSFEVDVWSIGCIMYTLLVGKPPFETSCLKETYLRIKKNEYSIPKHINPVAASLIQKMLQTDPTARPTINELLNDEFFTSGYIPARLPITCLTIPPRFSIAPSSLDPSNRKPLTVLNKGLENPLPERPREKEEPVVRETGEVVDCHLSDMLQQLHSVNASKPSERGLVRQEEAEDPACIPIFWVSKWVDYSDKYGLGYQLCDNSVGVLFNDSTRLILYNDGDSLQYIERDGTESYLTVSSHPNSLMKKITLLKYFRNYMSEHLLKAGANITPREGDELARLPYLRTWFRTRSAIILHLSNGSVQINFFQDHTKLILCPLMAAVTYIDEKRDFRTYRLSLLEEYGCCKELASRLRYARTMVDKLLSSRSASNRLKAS
# Tb PFK block: inhibitors of T. brucei phosphofructokinase; 330,000 tested, 0.17% active; Potency, µM (top dose mostly 57.5 µM), for inactives: top-dose activity, negative = inhibition, usual class: inhibitors; T. brucei PFK, ADP-Glo luminescence;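 note: 0% = uninhibited 1x PFK enzyme wells and -100% = no-enzyme wells; nearly all actives have a fitted effect of over 60% in size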
#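 Compounds were pin-transferred as a titration series up to 57 uM into substrate buffer (0.5 mM F6P, 0.1 mM ATP, pH 8.0), then 1.25 nM PFK was added and reactions ran 45 min before ADP-Glo detection.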
# VDR inh: blocks the human vitamin D receptor; P11473; VDR-SRC2-3 peptide fluorescence polarization, 2 h; Potency, µM, for the others: max response, negative = inhibition, most hits filed as inhibitors; 400,000 tested, 0.93% active; note: % is set by controls: 0 for no effect and ±100 for the full control effect
#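 Fluorescence polarization assay of small-molecule disruption of VDR binding to coregulator peptide SRC2-3. Compounds and controls pin-transferred, then read after 2 h incubation at ambient room temperature.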
# BRCA1 expr up: activators of BRCA1 expression; Potency, µM (doses to about 46.1 µM), for the others: at the top dose activation, most hits filed as activators; 380,000 tested, 1.1% active; MCF7-BRCA1-FFLuc reporter, luminescence, 48 h; response scale: scaled: vehicle 0%, 10 µM genistein 100%; note: nearly all actives have a fitted effect of over 80% in size
#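 MCF7 cells carrying a BRCA1-firefly luciferase reporter (2000 cells/well, phenol-red free MEM) were attached for 2 h at 37 °C, then given compounds for 48 h. Luminescence was read 15 min after luciferase reagent; activity normalized to genistein (10 microM) and DMSO.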
# An asterisk follows results filed as active; ? = inconclusive; nt = no result given. Only some compounds are listed: those with a hit (about 3.9% of all), similar ones and a draw of the others. Calls come from the whole dose curve; as a rule, active = well fitted curve in the direction sought with a large enough effect; inconclusive = small, poorly fitted or top-dose-only effect, or another doubt; inactive = no such curve, though single readings can be large; an effect the other way counts as inactive or inconclusive. Potency is the fitted concentration of half-maximal effect.
SMILES,PLK1 PBD inh,Tb PFK block,VDR inh,BRCA1 expr up
CCCCCCCCCCCCCCCCCCOC[C@@H](O)COP(=O)([O-])OCC[N+](C)(C)C,nt,nt,-2%,nt
CCC1=NN2C(=N)/C(=C\c3ccc(OCCOc4ccc(NC(C)=O)cc4)cc3)C(=O)N=C2S1,?,1%,-5%,-38%
CCCCCNC(=O)C1C(=O)Nc2ccccc2C(=O)N1c1c(C)cccc1C (centres undefined),-16%,nt,nt,nt
CC(C)(C)C(=O)N1CCN(c2nc3ccccc3s2)CC1,-6%,0%,6%,3.2µM*
NC(=O)c1ccsc1NC(=O)c1ccc(S(=O)(=O)N2CCCCC2)cc1,4%,7%,-1%,81%
CCOC(=O)C1CCN(c2ncnc3c2nc2n3CCCCC2)CC1,nt,nt,4%,?
CCOC(=O)c1ccc(NC(=S)N2CCN(CCO)CC2)cc1,2%,-2%,?,0%
COC(=O)c1ccccc1NC(=S)NC(=O)c1ccccc1,27µM*,-17%,-18%,-9%
CCOC(=O)C(C)Sc1nc(-c2ccccc2Cl)cc(-c2ccccc2)c1C#N (centres undefined),nt,nt,-14%,nt
Cc1cccc(-c2nnc(SCC(=O)N3CCCCC3)o2)c1,nt,nt,3%,nt
Cn1c(=O)c2c(-c3ccc(Br)cc3)n(CCc3ccccc3)cc2n(C)c1=O,nt,nt,-3%,1%
COc1ccc(Nc2ncnc3c2cnn3-c2ccc(C)cc2)cc1Cl,nt,nt,10%,nt
Cc1ccccc1Nc1nc2ccccc2s1,-2%,3%,-11%,3.5µM*
Nc1sc2c(c1C(=O)NC1CCS(=O)(=O)C1)CCC2 (centres undefined),17µM*,?,-7%,-4%
COc1cc(OC)c(/C=C/c2cc[n+](C)c3ccccc23)c(OC)c1,nt,nt,nt,-32%
Cc1cccc(C(=O)Nc2nc3ccc(S(C)(=O)=O)cc3s2)c1,-3%,2%,-12%,3.2µM*
COc1ccc(/C=C/C(=O)N2CCNC(=O)C2)c(OC)c1,-10%,0%,-9%,37%
CC(C)[C@H](NS(=O)(=O)c1ccccc1)C(=O)OCC(=O)NC(=O)NC1CCCCC1,2%,0%,18%,-9%
Cc1cccc(-c2nc3scc(CCNS(=O)(=O)c4ccc(F)c(C(F)(F)F)c4)n3n2)c1,nt,nt,4%,nt
CCOC(=O)c1ccc(NC(=S)N2CCC(O)CC2)cc1,?,-3%,-22%,13µM*
O=C(CCn1nc(-c2ccc(Cl)cc2)c2ccccc2c1=O)Nc1ccc(OC(F)(F)F)cc1,nt,nt,9%,nt
Cc1ccccc1/C=N/n1c(COc2ccccc2)n[nH]c1=S,?,2%,8%,-2%
COC(=O)c1ccc(-n2cncn2)c([N+](=O)[O-])c1,27µM*,3%,9%,-4%
O=S(=O)(Nc1cccc(-c2ccc(N3CCCCCC3)nn2)c1)c1ccccc1F,-2%,-1%,-9%,13µM*
COc1ccc(OC)c2sc(Cl)nc12,19µM*,-5%,12%,-8%
SMILES,PLK1 PBD inh,Tb PFK block,VDR inh,BRCA1 expr up
CCN(CC)c1ccc(C(=S)N2CCN(c3ccccc3)CC2)cc1,13µM*,-7%,-7%,1%
COc1cc(C(F)(F)F)ccc1C(=O)NCCc1ccco1,-4%,-3%,-6%,6.3µM*
COc1ccc(C2=NC(c3ccccc3)=Nc3ccc(C)cc3N2)cc1,nt,nt,-10%,nt
Cc1c(C(=O)Nc2c3c(nn2C(C)(C)C)CS(=O)(=O)C3)cccc1[N+](=O)[O-],7.5µM*,0%,?,2%
CN(C)c1ccc(-c2cc(-n3ccnc3)ncn2)cc1,nt,nt,50µM*,nt
CC(C)(C)Cc1nnc(NC(=O)CSc2ccccc2)s1,5.3µM*,?,28µM*,?
CN(N=O)c1ccc(C=C2C=Cc3ccccc32)cc1,-7%,nt,-5%,?
COc1ccc(-c2onc(C)c2C)cc1S(=O)(=O)NCC1CCN(Cc2cc(C)ccc2C)CC1,nt,nt,8%,nt
Cc1cccc(/C=C\c2ccccc2)n1,nt,nt,0%,nt
O=C(Cn1cnc2scc(-c3ccc(F)cc3)c2c1=O)N1CCOCC1,2%,5%,9%,-24%
CCn1cc(/C=C/C(=O)Nc2ccc(C)cc2Br)cn1,-14%,2%,0%,87%

# Screens from PubChem.
